# Where “and” joins values, the source holds several entries; their conditions need not be identical. Equal entries are not always repeated. Calls of active or inactive are those of the source. How the source made its calls: active means hit-call score of the fitted dose curve at least 0.9, where 1 is the maximum; inactive means score below 0.9.
# Read-out: Urokinase-type plasminogen activator receptor (uPAR), PLAUR (gene 5329)
# Experiment: BSK_BE3C_uPAR: BioMAP Diversity Plus: BE3C Assay for Urokinase-type plasminogen activator receptor (uPAR) Biomarker Activity (AID 2283039);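 on outcome: cells exposed to compound for one day before measurement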
# Conditions: primary human bronchial epithelial cells; actives raise or lower the signal
# Experimental: BSK_BE3C is a cell-based, multiplexed-readout assay that uses bronchial epithelial cell, a human lung primary cell, with measurements taken at 24 hours after chemical dosing in a 96-well plate.BSK_BE3CAR is an assay component measured in the BSK_BE3C assay. It measures uPAR antibody related to regulation of gene expression using ELISA technology.Data from the assay component BSK_BE3CAR was analyzed into 1 assay endpoint. This assay endpoint, BSK_BE3CAR, was analyzed with bidirectional fitting relative to DMSO as the negative control and baseline of activity. Using a type of binding reporter, gain or loss-of-signal activity can be used to understand changes in the signaling as they relate to the gene PLAUR. Furthermore, this assay endpoint can be referred to as a primary readout, because this assay has produced multiple assay endpoints where this one serves a signaling function. To generalize the intended target to other relatable targets, this assay endpoint is annotated to the cytokine intended target family, where the subfamily is plasmogen activator.
# The levels of cell surface (or secreted, indicated by the prefix "s") biomarker endpoints were measured by ELISA. Overt cytotoxicity to cells in confluent adherent cultures (all systems other than the BT system) was assessed by measuring total protein levels using sulforhodamine B (SRB) staining in parallel cultures at the time of biomarker measurements, indicated as SRB endpoints. For proliferation assays for adherent cell types, individual cell types are cultured at sub-confluence and relative cell numbers quantified by SRB staining at time points optimized for each system (48 h: 3C and CASM3C systems; 72 h: BT and HDF3CGF systems; 96 h: SAg system). SRB was performed by staining cells with 0.1% SRB after fixation with 10% TCA and reading wells at 560 nm.Viability and proliferation of PBMC (T cells) was quantified by Alamar Blue reduction for the SAg and BT systems. For PBMC viability (referred to as PBMC Cytotoxicity within the assay endpoint names), cells were plated (75,000/well in a 96-well plate) and then chemical samples added for 1 h before addition of activators, SEB and TSST-1 (20 ng/mL final concentration each). Cells were incubated for 90 h. Then, Alamar Blue (20 uL/well) (Invitrogen, Cat DAL1100) was added for 6 h, and the plates were read with a fluorescence microplate reader at 546/580 nm (excitation/emission). For PBMC proliferation, cells were plated and activated as above but incubated for only 16 h prior to addition of Alamar Blue. Plates were read after 6 h.
Compound,outcome,AC50
c1ccc2c(c1)-c1ccc3ccc4cccc5cc-2c1c3c45,inactive,–
C=CC(=O)OCC(CO)(COC(=O)C=C)COC(=O)C=C,–,2.72 µM (active)
OCC(F)(OC(F)(F)C(F)(OC(F)(F)C(F)(F)C(F)(F)F)C(F)(F)F)C(F)(F)F (stereo not given),inactive,–
O=C(c1ccc(OCCN2CCCCC2)cc1)c1c(-c2ccc(O)cc2)sc2cc(O)ccc12,–,31.8 µM (active)
CC1(C)[C@H](C=C(Cl)Cl)[C@H]1C(=O)OCc1cccc(Oc2ccccc2)c1,inactive,–
O=S1(=O)CC(Cl)(Cl)C(Cl)(Cl)C1,–,1.66 µM (active)
Nc1ccc(N)c([N+](=O)[O-])c1,inactive,–
CCC(=O)OCC=Cc1ccccc1,inactive,–
CCCCCCCC1CCCC1=O (stereo not given),inactive,–
COC(=O)c1ccc(C(=O)OC)cc1,inactive,–
CC(C)Cc1ccc(C(C)C(=O)O)cc1 (stereo not given),inactive,–
O=C(O)C(F)(F)OC(F)(F)C(F)(F)OC(F)(F)C(F)(F)C(F)(F)C(F)(F)F,inactive,–
C=C(C)C(=O)OCCC(F)(F)C(F)(F)C(F)(F)C(F)(F)C(F)(F)C(F)(F)C(F)(F)C(F)(F)F,inactive,–
C=C1CC/C=C(\C)CC[C@@H]2[C@@H]1CC2(C)C,inactive,–
O=S(=O)(O)C(F)(F)C(F)(F)OC(F)(F)C(F)(F)F,inactive,–
CCn1cc(C(=O)O)c(=O)c2ccc(C)nc21,inactive,–
OCCN1CCOCC1,inactive,–
C[C@]12CC[C@@H]3c4ccc(O)cc4CC[C@H]3[C@@H]1CC[C@@H]2O,inactive,–
CC(=O)CCC=C(C)CCC=C(C)C,inactive,–
CCOC(=O)C=Cc1ccccc1,inactive,–

Compound,outcome,AC50
CC1=CC(C)C(C=O)C(C)C1 (stereo not given) (tested in a mixture with another compound),inactive,–
C#C[C@]1(O)CC[C@H]2[C@@H]3CCc4cc(O)ccc4[C@H]3CC[C@@]21C,inactive,–
CCCO[Si](OCCC)(OCCC)OCCC,inactive,–
CC(C)(CO)CO,inactive,–
C=C(F)C(=O)OC(C(F)(F)F)C(F)(F)F,inactive,–
CC(=O)c1ccc(C)cc1,inactive,–
C=C(C)C(N)=O,inactive,–
CCCCCCCCCC(=O)OCC,inactive,–
c1ccc(OCCOc2ccccc2)cc1,inactive,–
CCCCOCCOCCO,inactive,–
O=C1OC2(c3ccc(O)cc3Oc3cc(O)ccc32)c2ccccc21,inactive,–
CC(=O)OCC=C(C)CCC=C(C)CCC=C(C)C,inactive,–
NC(=O)c1c(Cl)cccc1Cl,inactive,–
CC=CC(=O)C1=C(C)C=CCC1(C)C,inactive,–
CCCCN(CCO)CCO,inactive,–
CCCCCCCCCCCCS,inactive,–
CC(C)(C)c1cccc(O)c1,inactive,–
CC/C(=C(\c1ccccc1)c1ccc(OCCN(C)C)cc1)c1ccccc1,–,8.83 µM (active) and 6.66 µM (active)
COc1ccccc1NC(=O)CC(C)=O,inactive,–
c1ccc(Sc2ccccc2)cc1,inactive,–

# Reference: PubChem BioAssay (EPA / NIEHS)
